Source: PubChem BioAssay (National Center for Advancing Translational Sciences (NCATS))
D2 antagonist = antagonizes the human D2 dopamine receptor; inhibition, % at 10 µM; P14416; 340,000 tested, 2% active; HEK293 TREx D2 cells, calcium flux, dopamine EC80; AID 485344; in the data active = inhibition above about 30%; inactive = below that, where a call was filed; also: 0% is about no effect
Target sequence (P14416 whole entry, looked up): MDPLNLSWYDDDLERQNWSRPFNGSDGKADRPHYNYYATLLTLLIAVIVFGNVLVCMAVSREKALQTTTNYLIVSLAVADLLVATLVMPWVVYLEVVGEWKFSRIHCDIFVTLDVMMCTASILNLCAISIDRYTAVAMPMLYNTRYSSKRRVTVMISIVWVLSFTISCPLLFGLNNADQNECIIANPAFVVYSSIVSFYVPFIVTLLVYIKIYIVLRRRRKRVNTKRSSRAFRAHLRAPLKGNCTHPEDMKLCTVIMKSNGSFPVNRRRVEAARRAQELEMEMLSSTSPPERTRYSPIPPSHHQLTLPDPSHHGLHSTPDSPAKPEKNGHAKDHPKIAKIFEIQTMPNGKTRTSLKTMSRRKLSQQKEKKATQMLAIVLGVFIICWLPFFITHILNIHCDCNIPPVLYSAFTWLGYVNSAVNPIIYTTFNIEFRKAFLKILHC
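Measurement of antagonist activity uses fluorescent calcium dye in inducible HEK293 T-REx D2 cells: 10 s baseline, compound addition with 180 s read, EC80 dopamine addition with a further 180 s read.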
D2 PAM-1 = positively modulates the human D2 dopamine receptor allosterically; P14416; HEK293 T-REx D2, calcium flux, EC20 dopamine potentiation; potentiation, % at 10 µM; 340,000 tested, 0.34% active; AID 485347;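 active = potentiation over 3 SD above the plate norm, cut at about 30% in these data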; also: 0% is about no effect
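Potentiation of an EC20 dopamine calcium response is measured in a force-coupled, tetracycline-inducible Hek293 Trex D2 line. Compound-only kinetic reads over 180 s flag agonists before dopamine addition.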
D2 ag-1 = agonists of human D2 dopamine receptor (beta-arrestin). DiscoveRx PathHunter D2 beta-arrestin, luminescence, 90 min; 100% = 57 uM dopamine signal. 360,000 tested, 0.084% active. AID 624465. activation, % (no concentration beside the values); in the data active = activation above about 40%
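DiscoveRx PathHunter D2 beta-arrestin cells (2,100/well) attached overnight, then compound-stimulated 90 min at 37 C in HBSS/10 mM HEPES/0.1% Tween-20 buffer; beta-galactosidase complementation read by luminescence after 1 h at ambient temperature. Dopamine 57 uM final (EC100) as control.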
D2 PAM-2 = positive allosteric modulators of human D2 dopamine receptor | P14416 | DiscoveRx D2 beta-arrestin cells, luminescence, 90 min; 100% = 57 uM dopamine signal | potentiation, % (test concentration not listed) | 360,000 tested, 0.23% active | AID 624464; in the data active = potentiation above about 50%
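PathHunter beta-arrestin assay in DiscoveRx D2 cells. Compounds were added with an EC20 of dopamine (50 nM final) for 90 min at 37 deg C. Luminescence was read 1 h after detection reagent, with 57 uM dopamine as the EC100 control.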
D2 ag-2 = D2 dopamine receptor (human) agonism; 340,000 tested, 0.53% active; HEK293 T-REx D2 cells, calcium flux agonist mode; P14416; activation, % at 2 µM;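 active = activation over 3 SD above normal in the single-dose calcium agonist read, cut at about 30% in these data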; also: 0% is about no effect
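Tetracycline-induced HEK293 T-REx cells with force-coupled D2 receptor, plated overnight at 30 C, loaded with no-wash calcium dye. After a 10 s baseline, compound was pin-added and calcium flux read kinetically for 180 s; calcium rises flagged agonists.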
* marks the source's active call; other numbers are inactive results; ? = inconclusive; · = no result given; ! = not confirmed by another sample. The list is not random: actives were taken first. Their share in the collection is about 2.4%.

SMILES	D2 antagonist	D2 PAM-1	D2 ag-1	D2 PAM-2	D2 ag-2
OC1(c2cccc(F)c2)CCN(Cc2ccncc2)CC1	56*	-22	-3	-41	0
O=c1c2ccccc2n2nnnc2n1-c1ccccc1	13	32*	-2	-8	1
Cc1[nH]c2ccccc2c1CCNS(=O)(=O)c1ccc(S(N)(=O)=O)cc1	55*	-16	-4	-6	6
CCOc1ccc(NC(=O)CSc2ncc(-c3ccc(F)cc3)n2Cc2ccco2)cc1	12	21	-2	-10	0
Fc1ccc(NCc2ccccc2-c2nnc(-c3ccccc3Cl)o2)cc1Cl	·	-1	·	·	1
Cc1cc(C)c(S(=O)(=O)N2CCC(N3CCN(Cc4ccc(F)cc4)C(=O)C3=O)CC2)c(C)c1	·	2	·	·	1
COc1cccc(CNC(=O)c2ccc(CSc3nc4ccncc4n3Cc3cccc(C)c3)cc2)c1	·	-9	·	·	1
O=C(CN1CCN(c2ccccc2O)CC1)Nc1ccc2c(c1)CCC2	67*	-23	0	-16	-1
CCOc1ccc(C2C(C(=O)Nc3ccccc3C)=C(C)Nc3nnnn32)cc1 (stereo unspecified)	·	6	·	·	0
COc1nc(OC)nc(N2CCCCCC2)n1	33*	4	0	-4	-1
O=C(NCC(c1ccco1)N1CCCC1)c1cn(Cc2ccccc2)nc1-c1ccccc1 (stereo unspecified)	-6	-5	0	-23	0
CCCCn1c(SCC(=O)c2ccc(OC)c(OC)c2)nc2cc(S(N)(=O)=O)ccc21	14	3	-1	2	0
CC(CCc1ccccc1)NC(=O)c1ccc(C(=O)NC(C)CCc2ccccc2)cc1 (stereo unspecified)	-3	13	0	-14	0
CCC(CC)C(=O)N1CCc2cc(OC)c(OC)cc2C1COc1ccc2c(C)cc(=O)oc2c1 (stereo unspecified)	·	0	·	·	-1
CCc1c(C(C)S(=O)(=O)c2ccccc2)[nH]c(=O)n1CC (stereo unspecified)	35*	-17	-3	0	0
CC(C)C[C@H]1C(=O)N2CCC[C@H]2[C@]2(O)O[C@](NC(=O)C3C=C4c5cccc6[nH]c(Br)c(c56)C[C@H]4N(C)C3)(C(C)C)C(=O)N12 (stereo partly specified)	·	·	52*	?	·
CCOc1cc(C(=O)Nc2ccc(S(=O)(=O)N3CCOCC3)cc2)cc(OCC)c1OCC	2	-8	-4	-22	-1
COC(=O)c1cc2c(=O)c3ccccc3oc2nc1/C=C/N(C)C	8	13	6	-1	40*
Cc1ccc(C)c(-c2ccc(=O)n(C(C)C(=O)Nc3ccccc3C(F)(F)F)n2)c1 (stereo unspecified)	·	5	·	·	0
OC1CCN(C(=S)NCCc2ccccc2)CC1	2	0	0	-4	0
O=C(NCCCN1CCCC1)Nc1ccc(F)cc1	-6	-7	3	-15	0
COc1cc(CNc2ccc3[nH]c(=O)[nH]c3c2)ccc1OCc1ccccc1F	-16	11	10	7	1
COc1ccc2c(c1)CCC/C2=N\NC(=O)c1ccoc1C	38*	-2	-2	-26	-3
Cc1cccc(NC(=O)[C@@H]2CCCN2C2=NS(=O)(=O)c3ccccc32)c1C	-7	6	2	-4	0
CN(C)CCCN1c2ccccc2CCc2ccccc21	60*	-29	-7	-38	-2
SMILES	D2 antagonist	D2 PAM-1	D2 ag-1	D2 PAM-2	D2 ag-2
CCc1cccc(C)c1Nc1c(-c2ccc(SC)cc2)nc2sccn12	·	10	·	·	0
N#C/C(=C/c1ccc(N2CCOCC2)o1)C(=O)NC1CCCCC1	5	5	-19	-17	18
Cc1cc(O)c(C(c2cccc(F)c2)N2CCN(c3ccccc3)CC2)c(=O)n1Cc1ccco1 (stereo unspecified)	·	-7	·	·	26
O=C(O)c1ccc(N=Cc2c(O)ccc3ccccc23)cc1	-5	-15	6	3	39*
COc1cc2[nH]c(C(=O)NCC3CCCO3)cc2c(OC)c1OC (stereo unspecified)	55*	-24	-1	-24	0
O=C(CN1CCN(c2ccccc2O)CC1)NC(c1ccccc1)c1ccccc1	64*	-24	-3	-33	-1
CC1CCCN(CCOc2ccc3ccccc3c2Br)C1 (stereo unspecified)	71*	-27	-4	-12	0
Cc1cccc(CN2CCc3c([nH]c4ccccc34)C2)c1	56*	-23	-6	-11	1
CCOC(=O)C1CCCN(Cc2nc(N)nc(Nc3ccccc3OC)n2)C1 (stereo unspecified)	34*	-10	-4	-6	-1
CCN(CC)CCCNC(=O)CN1C(=O)CSc2ccc(S(=O)(=O)N3CCOCC3)cc21	-14	15	-1	-2	1
O=C(CC(NC(=O)c1ccccc1Cl)c1ccccc1)Nc1ccc2c(c1)OCO2 (stereo unspecified)	·	·	-4	-4	·
COc1ccc(NC(=O)CN(C)C(=O)c2csc3c2CCCC3)cc1	13	-6	-6	-19	0
Cc1ccc2c(c1)C(C)CC(C)(C)N2C(=O)CN1CCN(C)CC1 (stereo unspecified)	36*	-20	-5	-31	-1
O=C(NCCN1CCOCC1)c1ccc([N+](=O)[O-])cc1[N+](=O)[O-]	43*	0	7	50*	1
Cc1cccc(C)c1OCCN1C(=O)NC(C)(c2ccccc2)C1=O (stereo unspecified)	-8	39*	-5	-6	1
O=C(COC(=O)/C=C/c1cccc(C(F)(F)F)c1)NCc1ccc(F)cc1	-8	6	-1	-7	0
CCCC(=O)Nc1ccc(NC(=O)c2ccccc2)nc1	-5	-9	-3	-3	1
N/C(Cc1ccc(Cl)cc1)=N\OC(=O)c1cccc2ccccc12	-7	-9	?	86*	2
Cc1ccc(CNC(=O)C2CCCN(c3nc4ccccc4n4cccc34)C2)cc1 (stereo unspecified)	·	-3	·	·	0
Cc1cc2oc(=O)c(CC(=O)NCCc3ccccc3F)c(C)c2c2occ(C(C)(C)C)c12	·	-3	·	·	0
O=c1[nH]c(/C=C/c2ccccn2)nc2ccccc12	37*	2	-9	-6	1
CCOC(=O)C1CCCN(S(=O)(=O)c2cc3c4c(c2)CCN4C(=O)CC3)C1 (stereo unspecified)	-6	16	?	-2	0
CCOc1ccc(C(=O)NCC(c2ccc3c(c2)OCO3)N2CCN(C)CC2)cc1 (stereo unspecified)	·	-9	·	·	1
OC(C#CCN1CCCCCC1)(c1ccccc1)c1cccnc1 (stereo unspecified)	58*	-19	0	-28	0
CC1CCCN(c2nc3c(c(=O)[nH]c(=O)n3C)n2CCSc2nc3ccccc3o2)C1 (stereo unspecified)	6	12	-3	-3	1
Clc1ccc2c(c1)CCc1cccnc1C2=C1CCNCC1	30*	·	·	·	·
O=c1cc(CN2CCN(Cc3ccccc3)CC2)c2ccc(O)cc2o1	4	-19	-5	-24	-1
COC(=O)c1ccccc1-c1ccc(/C=N/NC(=O)c2cc3ccccc3o2)o1	-14	-17	-2	-28	0
CC(=O)NCCC(=O)Nc1ncc(S(=O)(=O)c2ccc([N+](=O)[O-])cc2)s1	-19	7	10	52*	0
Cc1ccc(CSc2nc3ccccc3c(=O)n2C)cc1	34*	1	-1	-6	2
